Screening data deposited in PubChem BioAssay by National Center for Advancing Translational Sciences (NCATS).
A selection: hits, their analogues and other compounds. The true share with any hit is near 12%.
BAZ2B inh – inhibitors of human BAZ2B bromodomain. Q9UIF8. AlphaScreen BAZ2B-H3K14Ac peptide displacement. Potency, µM (series often up to 114 µM), without a hit: top-dose activity change, negative = inhibition, hits mostly inhibitors. 4.4% of 360,000 active; note: % is set by controls: 0 for no effect and ±100 for the full control effect; nearly all actives have a fitted effect of over 60% in size
Target sequence (Q9UIF8 whole entry, looked up): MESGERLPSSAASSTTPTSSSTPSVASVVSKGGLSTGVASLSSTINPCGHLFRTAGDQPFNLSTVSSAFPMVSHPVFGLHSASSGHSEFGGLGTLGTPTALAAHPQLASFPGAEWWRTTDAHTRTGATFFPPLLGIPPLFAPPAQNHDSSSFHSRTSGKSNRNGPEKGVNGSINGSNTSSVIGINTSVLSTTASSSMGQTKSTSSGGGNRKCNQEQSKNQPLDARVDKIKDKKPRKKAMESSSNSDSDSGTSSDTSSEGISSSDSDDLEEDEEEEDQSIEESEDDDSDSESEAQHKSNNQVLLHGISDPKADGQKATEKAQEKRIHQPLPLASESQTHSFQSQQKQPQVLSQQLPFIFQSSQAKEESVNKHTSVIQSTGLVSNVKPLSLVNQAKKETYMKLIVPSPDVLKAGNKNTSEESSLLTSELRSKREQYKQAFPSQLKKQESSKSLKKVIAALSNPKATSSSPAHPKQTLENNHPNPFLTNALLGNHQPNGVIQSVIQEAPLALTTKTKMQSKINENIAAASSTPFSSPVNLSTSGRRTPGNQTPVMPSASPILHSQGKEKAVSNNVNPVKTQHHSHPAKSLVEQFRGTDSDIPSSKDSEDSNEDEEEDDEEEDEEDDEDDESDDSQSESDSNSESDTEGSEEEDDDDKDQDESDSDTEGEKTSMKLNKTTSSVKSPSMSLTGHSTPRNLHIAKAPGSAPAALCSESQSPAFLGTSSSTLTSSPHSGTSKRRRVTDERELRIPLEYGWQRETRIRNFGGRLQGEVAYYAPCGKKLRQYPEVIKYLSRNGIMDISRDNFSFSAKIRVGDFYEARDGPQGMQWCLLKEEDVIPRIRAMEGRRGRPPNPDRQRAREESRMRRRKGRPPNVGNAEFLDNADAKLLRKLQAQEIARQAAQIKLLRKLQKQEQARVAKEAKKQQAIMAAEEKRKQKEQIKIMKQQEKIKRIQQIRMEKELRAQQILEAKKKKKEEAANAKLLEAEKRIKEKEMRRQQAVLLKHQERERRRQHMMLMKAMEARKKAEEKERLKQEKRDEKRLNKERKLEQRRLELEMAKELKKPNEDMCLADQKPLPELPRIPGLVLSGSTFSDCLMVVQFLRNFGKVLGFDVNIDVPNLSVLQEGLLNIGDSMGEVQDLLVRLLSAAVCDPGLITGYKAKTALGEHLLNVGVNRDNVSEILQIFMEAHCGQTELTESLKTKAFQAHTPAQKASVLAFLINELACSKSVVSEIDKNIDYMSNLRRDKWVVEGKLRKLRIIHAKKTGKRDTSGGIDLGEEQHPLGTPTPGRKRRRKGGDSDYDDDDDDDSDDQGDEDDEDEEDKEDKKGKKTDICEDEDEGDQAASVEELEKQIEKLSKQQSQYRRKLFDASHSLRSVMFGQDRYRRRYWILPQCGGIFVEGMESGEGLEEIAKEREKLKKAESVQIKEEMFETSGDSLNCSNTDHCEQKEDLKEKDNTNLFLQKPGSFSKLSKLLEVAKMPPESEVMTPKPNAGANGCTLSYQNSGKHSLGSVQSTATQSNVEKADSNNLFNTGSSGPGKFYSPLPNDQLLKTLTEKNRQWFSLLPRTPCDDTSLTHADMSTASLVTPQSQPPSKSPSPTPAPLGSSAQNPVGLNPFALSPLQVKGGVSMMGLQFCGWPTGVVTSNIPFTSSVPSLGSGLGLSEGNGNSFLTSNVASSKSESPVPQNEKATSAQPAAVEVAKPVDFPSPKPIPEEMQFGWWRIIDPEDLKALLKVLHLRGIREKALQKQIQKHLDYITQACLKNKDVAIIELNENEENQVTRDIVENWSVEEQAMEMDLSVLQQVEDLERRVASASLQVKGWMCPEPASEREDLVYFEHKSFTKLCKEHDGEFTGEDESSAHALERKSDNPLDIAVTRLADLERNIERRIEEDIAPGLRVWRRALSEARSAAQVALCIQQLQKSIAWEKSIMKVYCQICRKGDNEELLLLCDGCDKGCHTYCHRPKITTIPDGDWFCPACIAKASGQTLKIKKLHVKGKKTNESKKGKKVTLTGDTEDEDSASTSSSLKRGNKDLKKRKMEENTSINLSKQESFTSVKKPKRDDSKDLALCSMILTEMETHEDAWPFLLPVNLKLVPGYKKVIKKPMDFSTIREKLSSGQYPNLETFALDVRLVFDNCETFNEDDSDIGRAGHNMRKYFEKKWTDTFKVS
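Protein-peptide AlphaScreen: BAZ2B 50 nM, b-H3K14Ac 50 nM, 1x PBS pH 7.4 + 0.01% Tween-20. Preincubation 30 min RT; cpd 30 min RT (top 110 uM); beads 20 min RT, light-protected.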
JMJD2A Tudor – inhibitors of human JMJD2A Tudor domain. AlphaScreen JMJD2A-Tudor / H3K4me3 peptide binding. Potency, µM (titrated, usually from 114 µM), for the others: at the highest dose activity change, negative = inhibition, hits mostly inhibitors. 4.4% of 390,000 active. AID 504339; note: % is set by controls: 0 for no effect and ±100 for the full control effect; nearly all actives have a fitted effect of over 50% in size
HP1b chromo inh – HP1-beta chromodomain-methylated histone interaction inhibition; AID 540317; P83916; Potency, µM (series often up to 114 µM), without a hit: at the highest dose activity change, negative = inhibition, most hits filed as inhibitors; 0.56% of 390,000 active; AlphaScreen HP1-beta / biotin-H3K9me3 peptide binding; note: nearly all actives have a fitted effect of over 70% in size
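AlphaScreen: HP1-beta (50 nM) preformed 30 min with biotin-H3(1-18)K9me3 peptide (50 nM) in PBS pH 7.4, 0.01% Tween-20. Compound added for 30 min at RT, then streptavidin donor/nickel chelate acceptor beads (10 ug/mL) for 30 min.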
G9a block – blocks human histone lysine methyltransferase G9a | AID 504332 | G9a H3K9 monomethylation, AlphaScreen, 2 h | Q96KQ7 | Potency, µM (highest dose often 102 µM), for inactives: at the highest dose activity, negative = inhibition, usual class: inhibitors | 8.8% of 350,000 active; note: % is set by controls: 0 for no effect and ±100 for the full control effect; nearly all actives have a fitted effect of over 75% in size
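Readings reflect AlphaScreen signal from monomethyl-H3K9 antibody detection. HMT at 20 nM; substrate b-H3K9 500 nM; cofactor SAM 20 uM; 2 h RT reaction; compounds tested as titrations in qHTS with 15 min preincubation.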
Sfp inh – blocks B. subtilis Sfp PPTase activity. Potency, µM, inactives show largest response in the series, negative = inhibition, usual class: inhibitors. Biochemical Sfp PPTase activity, qHTS. Q9F4F7. AID 1490. 3.5% of 310,000 active;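 note: the enzyme is Sfp with the accession as filed and its product quenches rhodamine fluorescence; 0% = enzyme reaction without inhibitor and -100% = no enzyme wells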
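Step 1, compound plus 15 nM Sfp-PPTase, 15 min, room temperature. Step 2, add rhodamine-CoA (5 uM) and BHQ-2-YbbR (12.5 uM). Step 3, read 525/598 nm fluorescence at 0 and 30 min.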
Numbers without * were called inactive; ? = inconclusive; . = no result shown; [ ] = dose if it differs, or a comment. Calls come from the whole dose curve; as a rule, active = well fitted curve in the direction sought with a large enough effect; inconclusive = small, poorly fitted or top-dose-only effect, or another doubt; inactive = no such curve, though single readings can be large; an effect the other way counts as inactive or inconclusive. Potency is the fitted concentration of half-maximal effect.

SMILES	BAZ2B inh	JMJD2A Tudor	HP1b chromo inh	G9a block	Sfp inh
O=C(CNCc1ccccc1Cl)Nc1ccc2c(c1)OCCO2	56µM*	28µM*	?	.	-19%
Cc1ccc(NNS(=O)(=O)c2ccc(C)cc2)cc1	20µM*	3.2µM*	?	0.79µM*	40µM*
COc1ccc(OC)c(-c2csc(NC(=O)C3c4ccccc4Oc4ccccc43)n2)c1	?	?	3%	?	1%
O=C1NC(=O)C(c2ccc(F)cc2)N1 (configuration not stated)	8%	-6%	22%	0%[59 µM]	15%
Cc1ccc(C)c(-n2c(SCC(=O)N3CCCC3)nnc2-c2ccccn2)c1	32µM*	?	31%	8%[59 µM]	9%
COc1ccc(CCN2C(=O)C(O)=C(C(C)=O)C2c2ccccc2OC)cc1OC (configuration not stated)	-39%	?	3%	5%[12.7 µM]	4%
CCOC(=O)C1=C(C)OC(N)=C(C#N)C1c1ccc(OC)c(CSc2ccccn2)c1 (configuration not stated)	?	?	20%	22µM*	-10%
O=C(CSc1ccc2nnc(-c3ccc(Cl)cc3)n2n1)N1CCCc2ccccc21	27%	-21%	25%	32µM*	-6%
COc1ccc(C(=O)N(CN2CCCC2=O)c2ccc(C)cc2)cc1	21%	21%	20%	25%[59 µM]	4%
C=C(c1ccccc1)c1ccc(N(C)C)cc1	?	45µM*	?	17%[2.33 µM]	-11%
CC(=O)C1=C(O)C(=O)N(CCC(=O)O)C1c1ccccc1Cl (configuration not stated)	?	22µM*	-2%	24%[12.7 µM]	15%
COc1cccc(/C=N/Nc2nc(C)cc(=O)[nH]2)c1OC	-36%	-28%	38%	14%	56µM*
O=C(N/N=C/c1cc(Br)cc(Br)c1O)c1ccncc1	8.9µM*	13µM*	38%	50µM*	6%
Cc1cccc(C)c1OCC(=O)NCc1nnc(SCC(=O)NC2CCCCC2C)n1C (configuration not stated)	-38%	-15%	2%	?	18%
O=C(CSc1nc2c(c(=O)n1-c1ccc(F)cc1)SCC2)Nc1ccc2c(c1)OCO2	.	-23%	2%	.	.
O=C(NCC(c1ccco1)N1CCc2ccccc21)c1ccccc1 (configuration not stated)	?	?	-18%	50µM*	.
O=C(CSCc1ccccc1F)NCc1ccc(F)cc1	.	3%	55%	-29%	3%
CC(=O)c1ccc(NC(=O)C2CCCN(S(=O)(=O)c3c(C)[nH]c(=O)[nH]c3=O)C2)cc1 (configuration not stated)	-13%	-2%	17%	7%	19%
O=C(CSc1nc2ncc(Br)cc2[nH]1)c1ccc([N+](=O)[O-])cc1	?	?	?	14µM*	-10%
O=c1c(-c2ccc(O)cc2)coc2c([C@@H]3O[C@H](CO)[C@@H](O)[C@H](O)[C@H]3O)c(O)ccc12	4%	-15%	36%	11%[2.33 µM]	.
CC(/C=C/c1ccccc1)=N/NC(=O)c1cccc(Br)c1	-16%	-29%	33%	19%	30%
COC(=O)c1ccc(NC(=O)CSc2nc3ccc(OC)cc3[nH]2)cc1	-3%	-2%	4%	6%[59 µM]	.
COc1ccc(/C=C(/NC(=O)c2ccccc2)C(=O)NC2CCS(=O)(=O)C2)cc1 (configuration not stated)	7%	14µM*	-10%	-8%[59 µM]	9%
COc1cccc(CNC(=O)Cn2c(=O)nc(-c3ccccc3F)c3cc(Cl)ccc32)c1	-12%	-2%	27%	1%[12.7 µM]	.
O=C(/C=C/c1ccc2c(c1)OCO2)c1ccccn1	?	-34%	16%	?	32µM*
SMILES	BAZ2B inh	JMJD2A Tudor	HP1b chromo inh	G9a block	Sfp inh
CCCCC[n+]1ccn(-c2nc3ccccc3nc2[N-]S(=O)(=O)c2ccccc2)c1	20µM*	-3%	16%	-34%	35µM*
CC1CCN(C(=S)c2cn(Cc3ccccc3F)c3ccccc23)CC1	?	?	?	-8%[59 µM]	-5%
Cc1ccc(Sc2ccc([N+](=O)[O-])cc2[N+](=O)[O-])nc1	45µM*	?	-14%	-23%[59 µM]	-3%
Cc1ccc(NC(=S)NC(=O)/C=C/c2ccco2)c(O)c1	?	?	-32%	?	?
C/C(Cn1nnc([N+](=O)[O-])n1)=N\NC(=O)c1ccccc1O	2%	45µM*	9%	-5%	-7%
COc1ccc(S(=O)(=O)N2CCC(C(=O)Nc3ccccc3)CC2)cc1OC	3%	-9%	20%	3%[59 µM]	.
O=C(CCCN1C(=O)C(c2ccccc2)Oc2cccnc21)Nc1ccccc1C(F)(F)F (configuration not stated)	-16%	3%	46%	4%[59 µM]	.
O=C(O)c1ccc(C(=O)C(=O)c2ccccc2)cc1	-13%	-1%	16%	79µM*	22%
O=C(Cc1cccc2ccccc12)Nc1ccc(N2CCOCC2)cc1	50µM*	-9%	21%	.	-2%
COc1ccccc1OCC(=O)NCc1cccs1	-4%	-11%	27%	-1%	15%
Cc1cccc(N2CCN(C(=O)Cn3nc(C)n4cccc4c3=O)CC2C)c1 (configuration not stated)	9%	-3%	29%	-3%	7%
N#C/C(=C\c1cccc([N+](=O)[O-])c1)C(=O)NCc1ccc(Cl)cc1	?	?	1%	50µM*	?
COc1ccc(Br)cc1CNc1ccc(S(N)(=O)=O)cc1	-24%	-6%	4%	-3%[59 µM]	5%
COc1ccc(C(=O)NCCSc2ccccc2)cc1OC	-15%	11µM*	-14%	-6%	16%
NC(=O)c1sc2nccc(Nc3ccccc3)c2c1N	-7%	?	-14%	?	40µM*
CCN(CC)CCCNC(=O)CN1N=C(c2ccccc2)CCC1=O	8%	-4%	10%	?	.
Cc1ccc(C(=O)NCC(=O)N2CCCN(S(=O)(=O)c3ccc(C)cc3)CC2)cc1	1%	-7%	16%	-34%	.
CN(C)/C=C/C(=O)C(F)(F)F	7%	-16%	36%	27%	8%
O=C(O)c1ccc2c(c1Sc1ccccc1)C(=O)c1ccccc1C2=O	?	.	.	16%[0.501 µM]	27%
Cc1ccc(S(=O)(=O)N2CCN(C(=O)COC(=O)CNC(=O)c3ccc(Cl)cc3Cl)CC2)c(C)c1	.	25µM*	-2%	.	.
CCc1cc(-c2n[nH]c(C)c2-c2ccccc2Cl)c(O)cc1OC	?	?	7%	40µM*	12%
CC1=C/C(=N\Nc2ccccc2[N+](=O)[O-])CC(C)(C)C1	2.8µM*	7.9µM*	7.1µM*	3.5µM*	-8%
O=[N+]([O-])c1cc(C(F)(F)F)ccc1NC1CCN(Cc2ccccc2)CC1	25µM*	35µM*	50µM*	35µM*	-5%
